Drawing on PubChem BioAssay (EPA / NIEHS), this text covers outcome and AC50 for 20 compounds.

The target of assay [1] is Nuclear respiratory factor 1 (Homo sapiens) (UniProt Q16656). Nature of the assay: ATG_NRF1_CIS: Attagene CIS-FACTORIAL HepG2 Assay for human Nuclear Respiratory Factor 1 (NRF1) Orphan Gene (AID 2282987). Particulars: HepG2 NRF1 cis-element reporter, Attagene multiplex; actives raise or lower the signal. The procedure, abridged: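 Fluorescence intensity of labelled reporter cDNA fragments, resolved by capillary electrophoresis, served as readout for NRF1 cis-element activity. Transiently transfected HepG2 cells were dosed for 24 hours; activity in either direction was fitted against DMSO negative control.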
Nuclear respiratory factor 1 (Homo sapiens), sequence (Q16656 whole entry, looked up, the tested form may be a part): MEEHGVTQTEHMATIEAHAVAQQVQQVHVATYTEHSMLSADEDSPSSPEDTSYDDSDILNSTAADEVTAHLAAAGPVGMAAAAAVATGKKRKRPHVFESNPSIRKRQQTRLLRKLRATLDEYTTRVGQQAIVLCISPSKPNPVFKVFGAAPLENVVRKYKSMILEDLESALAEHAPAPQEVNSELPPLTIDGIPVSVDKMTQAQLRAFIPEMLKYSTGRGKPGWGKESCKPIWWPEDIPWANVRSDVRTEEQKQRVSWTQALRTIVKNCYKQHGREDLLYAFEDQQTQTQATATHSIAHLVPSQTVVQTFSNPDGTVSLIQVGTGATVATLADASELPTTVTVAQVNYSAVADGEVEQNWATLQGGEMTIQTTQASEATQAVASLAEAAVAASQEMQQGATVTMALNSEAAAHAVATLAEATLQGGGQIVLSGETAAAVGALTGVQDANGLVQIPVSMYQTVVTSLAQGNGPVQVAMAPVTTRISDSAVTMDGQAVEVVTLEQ

Assay [2] can be described thus: ATG_NFI_CIS: Attagene CIS-FACTORIAL HepG2 Assay for human Nuclear Factor I (NFI) (AID 2282989). As to conditions: HepG2 cis-regulatory reporter, NFI response element transcription; actives raise or lower the signal. The method in brief:
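Cells: human liver HepG2, transiently transfected with promoter-regulated reporter transcription units. Exposure 24 h. Detection: fluorescent RT-PCR products separated by capillary electrophoresis, normalised to DMSO negative control.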

Assay [3] deals with Myc proto-oncogene protein (Homo sapiens) (UniProt P01106). Nature of the assay: ATG_Myc_CIS: Attagene CIS-FACTORIAL HepG2 Assay for human Myelocytomatosis (Myc) Proto-Oncogene Transcription Factor (AID 2282990). Particulars: HepG2, Attagene cis-reporter transcription factor activity; actives raise or lower the signal. The procedure, abridged: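 Read-out: fluorescent reporter mRNA fragments resolved by capillary electrophoresis after RT-PCR. Human HepG2 liver cells carried transfected cis-element reporter units and were dosed for 24 h. Gain or loss of signal fitted relative to DMSO baseline.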
Myc proto-oncogene protein (Homo sapiens), sequence (P01106 whole entry, looked up, the tested form may be a part): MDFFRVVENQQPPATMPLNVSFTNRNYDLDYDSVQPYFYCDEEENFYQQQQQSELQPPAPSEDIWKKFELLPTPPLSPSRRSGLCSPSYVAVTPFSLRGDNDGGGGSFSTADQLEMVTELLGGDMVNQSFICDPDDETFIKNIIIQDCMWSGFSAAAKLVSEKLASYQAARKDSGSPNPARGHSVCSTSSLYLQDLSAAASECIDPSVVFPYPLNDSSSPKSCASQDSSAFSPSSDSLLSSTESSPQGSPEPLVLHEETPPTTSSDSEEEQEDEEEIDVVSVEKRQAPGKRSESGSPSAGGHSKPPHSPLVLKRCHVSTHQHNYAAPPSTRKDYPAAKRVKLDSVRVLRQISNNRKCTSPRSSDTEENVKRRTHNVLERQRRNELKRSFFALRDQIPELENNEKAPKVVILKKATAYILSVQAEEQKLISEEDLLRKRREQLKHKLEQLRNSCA

Assay [4] in a line: ATG_NF_kB_CIS: Attagene CIS-FACTORIAL HepG2 Assay for human Nuclear Factor Kappa B (NF-kB) (AID 2282991). Particulars: HepG2 Attagene cis-factorial NF-kB reporter mRNA; actives raise or lower the signal. The method in brief:
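Endogenous transcription factor activity in HepG2 was captured via cis-regulated reporter constructs; after 24 h dosing, reporter mRNA was reverse-transcribed, amplified, fluorescently labelled and sized by capillary electrophoresis, with activity fitted bidirectionally relative to DMSO.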

The nature of assay [5]: ATG_NRF2_ARE_CIS: Attagene CIS-FACTORIAL HepG2 Assay for human Nuclear Factor Erythroid 2 Related Factor 2 (NFR2) response to Antioxidant Response Elements (ARE) (AID 2282992).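 For AC50: reporter mRNA level measured by RT-PCR and capillary electrophoresis fluorescence.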 Particulars: HepG2 Attagene ARE/NRF2 reporter, transcription factor activity; actives raise or lower the signal. The method in brief:
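Multiplexed reporter mRNA profiling in HepG2 after a 24 h chemical exposure. Curves fitted in both directions relative to DMSO negative control.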

A short description of assay [6]: ATG_Oct_MLP_CIS: Attagene CIS-FACTORIAL HepG2 Assay for human Octamer-Binding Transcription Factor (Oct) (AID 2282993). As to conditions: HepG2 Attagene cis-factorial Oct reporter, mRNA; actives raise or lower the signal. The procedure, abridged:
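HepG2, transient MRTU transfection, cis promoter elements; 24 h dosing; RT-PCR/CE fluorescence read-out of reporter mRNA; fit both directions vs DMSO.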

Assay [7] addresses Cellular tumor antigen p53 (Homo sapiens) (UniProt P04637). Description: ATG_p53_CIS: Attagene CIS-FACTORIAL HepG2 Assay for human p53 Transcription Factor (AID 2282994). As to conditions: HepG2 p53 cis-element reporter, Attagene mRNA; actives raise or lower the signal. The method in brief:
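Multiplexed reporter mRNA assay in human HepG2 liver cells; cis-regulated units report endogenous factor activity. Values come from bidirectional curve fitting against DMSO negative control after 24 h treatment.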

Assay [8] is described as follows: BSK_3C_TissueFactor: BioMAP Diversity Plus: 3C Assay for Tissue Factor Biomarker Activity (AID 2282997). As to conditions: BioMAP 3C HUVEC, tissue factor biomarker readout; actives raise or lower the signal. The method in brief:
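HUVEC were treated 24 h, then surface tissue factor measured by ELISA and fitted bidirectionally against DMSO. Parallel SRB total-protein staining assessed overt cytotoxicity at the same time point.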

A short description of assay [9]: BSK_3C_uPAR: BioMAP Diversity Plus: 3C Assay for Urokinase-type plasminogen activator receptor (uPAR) Biomarker Activity (AID 2282998). Particulars: BioMAP 3C HUVEC, uPAR biomarker ELISA; actives raise or lower the signal. The procedure, abridged: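 A multiplexed primary-cell system built on human umbilical vein endothelium was used, with chemical present for 24 h before reading. Cell-surface uPAR was detected by ELISA; signal change in either direction counted against DMSO.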

“And” between values parts separate entries of the source, which are not always exact repeats. Equal values may be shown once. The source holds several records for some structures; these can differ, active in one and inactive in another. The source made the active and inactive calls. Rule for the calls: active = hit-call score of the fitted dose curve at least 0.9, where 1 is the maximum; inactive = score below 0.9.

The term AC50 denotes the midpoint of the concentration-response curve, whichever way the signal moves.

Cellular tumor antigen p53 (Homo sapiens), sequence (P04637 whole entry, looked up): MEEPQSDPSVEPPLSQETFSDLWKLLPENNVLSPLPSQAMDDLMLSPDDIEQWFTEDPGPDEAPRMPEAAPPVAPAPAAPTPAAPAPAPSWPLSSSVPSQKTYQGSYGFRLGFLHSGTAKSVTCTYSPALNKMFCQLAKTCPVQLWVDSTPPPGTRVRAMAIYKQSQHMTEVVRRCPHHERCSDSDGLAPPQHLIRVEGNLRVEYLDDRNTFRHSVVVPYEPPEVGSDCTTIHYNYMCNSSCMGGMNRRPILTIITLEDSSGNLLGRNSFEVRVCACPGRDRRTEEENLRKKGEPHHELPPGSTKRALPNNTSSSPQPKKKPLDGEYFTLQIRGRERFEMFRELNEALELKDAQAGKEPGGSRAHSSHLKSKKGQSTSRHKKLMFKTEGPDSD

Consider `COC(=O)c1ccccc1C(=O)O`, for which the result in assay [1], in assay [2], in assay [3], in [4], in assay [5] and in [6] was inactive. The outcome in [7], in [8] and in [9] was inactive.
Turning to `O=C(c1ccccc1)C1CCCCC1`, the compound was classed as inactive in [1], in [2], in assay [3], in assay [4], in assay [5] and in assay [6]. Further, the call in assay [7], in assay [8] and in assay [9] was inactive.
For the compound `CCOC(=O)C(C)Oc1ccc(Oc2nc3ccc(Cl)cc3o2)cc1` (stereo not drawn), the compound was called inactive in assay [1], in assay [2], in assay [3], in assay [4], in [5] and in assay [6]. Besides, the compound was classed as inactive in [7] and in [8]. In addition, the concentration at half-maximal activity (AC50) in assay [9] is 13 µM (active).
For `CCCCOC(=O)[C@@H](C)Oc1ccc(Oc2ccc(C(F)(F)F)cn2)cc1`, the outcome in [1], in assay [2], in assay [3], in assay [4], in [5] and in [6] was inactive. Further, the compound was classed as inactive in [7], in assay [8] and in assay [9].
In the case of `CCCCOC(=O)C(C)Oc1ccc(Oc2ccc(C(F)(F)F)cn2)cc1` (stereo not drawn), the call in assay [1], in [2], in assay [3], in assay [4], in assay [5] and in [6] was inactive. Further, the result in assay [7], in assay [8] and in assay [9] was inactive.
As for `N#CSCSc1nc2ccccc2s1`, the half-maximal activity concentration (AC50) in [1] was 16.7 µM (active); in [2], 15.4 µM (active) and 358 nM (active); in [4], 3.07 µM (active); in [5] it was 2.89 µM (active); in assay [6], 14.5 µM (active); in assay [8], 3.33 µM (active) and 5.66 µM (active). In assay [9], the AC50 is 2.04 µM (active) and 6.26 µM (active). In addition, the compound was called inactive in assay [1], in assay [3], in assay [4], in assay [5] and in assay [6].
`CCCCC(CC)CN1C(=O)C2C3C=CC(C3)C2C1=O` (stereo not drawn): the compound was classed as inactive in assay [1], in assay [2], in assay [3], in assay [4], in assay [7] and in [8]. For the same compound, the AC50 in assay [5] was 16.7 µM (active); in assay [6], 17.4 µM (active); in assay [9], 32.2 µM (active).
On to `COC(=O)c1ccccc1S(=O)(=O)NC(=O)Nc1nc(OC(F)F)cc(OC(F)F)n1`, for which the result in [1], in [2], in assay [3], in assay [4], in [5] and in assay [6] was inactive. The call in [7], in assay [8] and in [9] was inactive.
Regarding `COC(=O)c1ccc(CNS(C)(=O)=O)cc1S(=O)(=O)NC(=O)Nc1nc(OC)cc(OC)n1`, the call in assay [1], in assay [2], in assay [3], in assay [4], in [5] and in assay [6] was inactive. For the same compound, the outcome in [7], in assay [8] and in assay [9] was inactive.
Consider `c1ccc(Nc2ccccc2)cc1`, for which the call in assay [1], in [2], in [3], in [4], in assay [6] and in assay [7] was inactive. Moreover, the outcome in [8] and in [9] was inactive. For the same compound, the AC50 in assay [5] is 123 µM (active) and 30.4 µM (active); in assay [6], 50 µM (active).
In the case of `O=C(Nc1ccc([N+](=O)[O-])cc1Cl)c1cc(Cl)ccc1O`, the call in assay [1], in assay [2], in assay [3] and in assay [8] was inactive. Also, the AC50 was 1.17 µM (active) in [4]; 0.544 µM (active) in [5]; 0.7 µM (active) in assay [6]; 0.7 µM (active) in assay [7]; 0.145 µM (active) in assay [9].
As for `CCOC(=O)[C@H](C)Oc1ccc(Oc2nc3ccc(Cl)cc3o2)cc1`, the result in assay [1], in assay [2], in assay [3], in [4], in assay [6] and in assay [7] was inactive. For the same compound, the outcome in assay [8] and in [9] was inactive. Further, the AC50 in [5] was 50 µM (active).
Turning to `CCOC(=O)NCCOc1ccc(Oc2ccccc2)cc1`, the compound was classed as inactive in assay [1], in [2], in assay [3], in assay [4], in assay [7] and in assay [8]. The AC50 in [5] was 13.1 µM (active); in assay [6] it was 14 µM (active); in assay [9] it was 30.4 µM (active).
Turning to `CCN(CC)C(=O)c1cccc(C)c1`, the result in assay [1], in assay [2], in [3], in assay [5], in [6] and in assay [8] was inactive. The result in assay [9] was inactive.
Consider `CCCN(CCC)C(=O)SCC`, for which the call in [1], in [2], in assay [3], in assay [5], in assay [6] and in [7] was inactive. In addition, the outcome in assay [8] and in assay [9] was inactive.
For `CCSC(=O)N(CC(C)C)CC(C)C`, the compound was classed as inactive in assay [1], in assay [2], in assay [3], in [4], in [5] and in assay [6]. In addition, the compound was called inactive in assay [7], in [8] and in assay [9].
Regarding `OB(O)O`, the call in assay [1], in assay [2], in [3], in assay [5], in assay [6] and in assay [7] was inactive. Besides, the outcome in [8] and in assay [9] was inactive.
For `CC(=O)[C@H]1CC[C@H]2[C@@H]3CCC4=CC(=O)CC[C@]4(C)[C@H]3CC[C@]12C`, the result in assay [1], in [2], in assay [3], in [5], in [6] and in assay [7] was inactive. For the same compound, the AC50 in [5] was 33.4 µM (active) and 16.3 µM (active); in assay [8], 13.1 µM (active); in assay [9], 5.32 µM (active).
As to `CN(C)C(=O)Nc1ccc(Cl)c(Cl)c1`, the compound was classed as inactive in [1], in assay [2], in [3], in [7], in assay [8] and in [9]. The AC50 is 23.6 µM (active) and 13.1 µM (active) in [5]; 146 µM (active) and 30.3 µM (active) in [6].
Turning to `O=C(O)c1ccccc1`, the call in [1], in [2], in assay [3], in assay [5], in assay [6] and in [7] was inactive. In addition, the outcome in [8] and in [9] was inactive.
